The list is not random: actives were taken first. Their share in the collection is about 3%.
FBA Mtb inh = inhibits M. tuberculosis FBA enzyme | P9WQA3 | inhibition, % at 1 µM | purified M. tuberculosis FBA, fluorescence read-out | actives 2.3% (n = 360,000); in the data active = inhibition above about 27%;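 note: 0% = vehicle and 100% = reference inhibitor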
GDH-TPI counter = GDH-TPI coupled enzyme inhibition counter-screen; actives 1.2% (n = 360,000); AID 588335; inhibition, % at 4.8 µM; GDH-TPI coupled enzyme counterscreen, NADH absorbance; in the data active = inhibition above about 30%;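 note: 0% = DMSO wells and 100% = wells lacking the enzyme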
BioA inh = inhibitors of Mycobacterium tuberculosis BioA enzyme; actives 0.096% (n = 360,000); purified M. tuberculosis BioA enzyme, plate reader; inhibition, % at 9.99 µM; in the data active = inhibition above about 40%
Rv3671c inh = inhibitors of M. tuberculosis serine protease Rv3671c; inhibition, % at 5.96 µM; actives 0.048% (n = 320,000); AID 2606; P9WHR9; in the data active = inhibition above about 38%;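 note: extracellular domain of Rv3671c used as enzyme; 0% = enzyme with DMSO and 100% = no enzyme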
Target sequence (P9WHR9 whole entry, looked up, the tested form may be a part): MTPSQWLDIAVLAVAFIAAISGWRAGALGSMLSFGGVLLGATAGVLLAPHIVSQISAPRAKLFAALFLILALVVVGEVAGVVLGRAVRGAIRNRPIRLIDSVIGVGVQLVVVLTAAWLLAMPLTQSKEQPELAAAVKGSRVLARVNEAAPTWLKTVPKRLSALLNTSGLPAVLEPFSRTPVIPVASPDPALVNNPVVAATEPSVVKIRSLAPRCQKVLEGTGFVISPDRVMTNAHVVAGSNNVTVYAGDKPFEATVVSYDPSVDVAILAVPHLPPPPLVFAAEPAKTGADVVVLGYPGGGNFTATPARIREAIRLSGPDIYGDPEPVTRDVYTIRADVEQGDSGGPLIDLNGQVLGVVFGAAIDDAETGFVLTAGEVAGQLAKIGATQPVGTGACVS
FadD28 binding = M. tuberculosis FadD28 bisubstrate binding inhibition. FadD28 bisubstrate probe binding, fluorescence polarization. inhibition, % at 12.5 µM. actives 0.22% (n = 360,000). AID 588549; in the data active = inhibition above about 8.5%, passing the limit was not always enough
Numbers without * were called inactive; nt = not tested or not shown; + = active, no number.

SMILES	FBA Mtb inh	GDH-TPI counter	BioA inh	Rv3671c inh	FadD28 binding
Cc1cccn2c(=O)c3cc(C(=O)NCCc4ccccc4)c(=N)n(CCCn4ccnc4)c3nc12	128.8*	-3.8	-1.7	2.0	-5.3
CN(C)c1ccc(C(=O)Nc2ccc(S(=O)(=O)NC3=NCCCCC3)cc2)cc1	-0.6	32.5*	-0.1	7.8	-0.5
O=C1NC(=Nc2cccc(O)c2)S/C1=C\c1cccc([N+](=O)[O-])c1	-3.4	32.4*	nt	-7.8	-1.7
CO[C@H]1CN(C)C(=O)c2cc(NC(=O)C3CCOCC3)ccc2OC[C@H](C)N(Cc2cccnc2)C[C@H]1C	nt	nt	-2.5	nt	nt
C[C@H]1CN([C@@H](C)CO)C(=O)c2cc(NC(=O)CCC(F)(F)F)ccc2O[C@@H]1CN(C)S(C)(=O)=O	nt	nt	-3.3	nt	nt
CCn1cc(/C=C(\NC(=O)c2ccc(C)cc2)C(=O)NCCCN2CCOCC2)c2ccccc21	0.7	41.5*	-5.2	nt	1.0
Nc1ccccc1SCc1cn2cccnc2n1	0.9	-1.4	-0.3	1.8	0.5
O=C(/C=C\Nc1ccc(Br)cc1)c1cccnc1	-5.9	34.9*	5.7	3.9	-1.2
CCOC(=O)c1sc(NC(=O)CSc2nc(-c3ccco3)cc(C(F)(F)F)n2)c(C#N)c1C	0.1	-1.6	-1.2	7.8	-1.2
C[C@@H]1CN([C@@H](C)CO)C(=O)c2cc(NS(=O)(=O)c3ccccc3)ccc2O[C@@H]1CN(C)CC1CC1	nt	nt	-0.6	nt	nt
COc1cc(/C=N/NC(=O)c2cc[n+]([O-])cc2)cc(OC)c1OC	-2.8	38.6*	-0.1	-0.4	-2.5
COc1ccc(C(=O)N/C(=C/c2cccs2)c2nc3ccccc3[nH]2)cc1OC	3.2	47.5*	nt	1.9	-1.3
COc1ccc(/C=N/NC(=O)c2ccc3ccccc3c2)cc1OS(=O)(=O)c1ccc(NC(C)=O)cc1	1.0	35.8*	-0.8	-267.0	-0.3
COCCn1c(N)c(C(=O)Nc2sc3c(c2C(=O)OC)CCCC3)c2nc3ccccc3nc21	0.9	6.3	0.3	9.9	-1.3
CC(=O)C1=C(O)C(=O)N(c2ccc(O)cc2)C1c1cccc([N+](=O)[O-])c1 (stereo unspecified)	1.8	31.6*	5.8	4.0	0.4
C[C@H]1CN([C@@H](C)CO)C(=O)Cc2cc(NC(=O)Nc3ccc(C(F)(F)F)cc3)ccc2O[C@@H]1CN(C)Cc1ccc(C(F)(F)F)cc1	nt	nt	-4.1	nt	nt
Cc1ccc2[nH]c(=O)c(CN(Cc3cccnc3)Cc3nnnn3CC3CCCO3)cc2c1 (stereo unspecified)	2.2	18.5	-1.9	0.2	-2.9
CNc1cncc(-c2cnn(CC(C)C)c2)n1	+	20.4	-1.4	nt	-3.3
CNC[C@@H]1Oc2c(NC(=O)c3nc4ccccc4s3)cccc2C(=O)N([C@@H](C)CO)C[C@H]1C	nt	nt	-0.5	nt	nt
C[C@@H]1CCCCO[C@H](CN(C)C(=O)Nc2ccc(F)cc2)[C@@H](C)CN([C@H](C)CO)C(=O)c2cc(NC(=O)Nc3ccccc3)ccc2O1	nt	nt	0.1	nt	nt
Cc1[nH]c2ccccc2c1-c1nc2ccccc2[nH]1	14.4	11.2	1.0	-5.1	0.5
COc1ccc(Oc2c(C)oc3c(CN(C)C)c(O)ccc3c2=O)cc1	42.7*	26.2	0.4	-5.1	-3.2
CC=Cc1ccc2n(c1=O)C[C@H]1[C@H](CO)[C@@H](C(=O)NCC3CC3)[C@@H]2N1CC1CCOCC1 (mixture of isomers)	nt	nt	-1.5	nt	nt
C[C@@H]1CN([C@H](C)CO)C(=O)c2cc(NC(=O)c3ccncc3)ccc2O[C@@H](C)CCCCO[C@@H]1CN(C)S(=O)(=O)c1ccccc1	nt	nt	-2.8	nt	nt
O=C(Nc1ccc(Cl)c(Cl)c1)C1CCCCC1	-5.4	-9.4	-0.2	-2.4	-2.8
SMILES	FBA Mtb inh	GDH-TPI counter	BioA inh	Rv3671c inh	FadD28 binding
COc1ccc(NC(=O)N(C)C[C@H]2Oc3ccc(NC(=O)Cc4ccccc4)cc3CC(=O)N([C@@H](C)CO)C[C@@H]2C)cc1	nt	nt	-0.4	nt	nt
C[C@@H]1CCCCO[C@H](CN(C)Cc2ccc(C(F)(F)F)cc2)[C@H](C)CN([C@H](C)CO)C(=O)c2cc(NS(=O)(=O)c3cn(C)cn3)ccc2O1	nt	nt	4.9	nt	nt
Cc1ccc(NC(=S)N/N=C/c2c(Cl)cccc2Cl)c(C)c1	-1.0	10.1	nt	-28.8	-3.5
COc1ccc(-c2cn3cccnc3n2)cc1NC(=O)C(C)C	24.7	33.7*	0.7	0.6	0.8
Cc1ccsc1/C=N/NC(=O)c1ccccn1	1.6	38.5*	-3.1	0.6	-0.8
CCN1CCN(C(=O)c2cc3c(s2)-c2c(C)cccc2OC3)CC1	+	12.9	1.4	4.2	-4.3
Cc1cccc(-c2nnc(NC(=O)c3ccco3)s2)c1	2.2	34.3*	-2.3	-1.4	1.1
Cc1cccc(NC(=O)CN2C(=O)S/C(=C\c3cc(C)n(C)c3C)C2=O)c1	-0.2	6.4	7.6	-7.2	33.6*
N#Cc1nc(-c2ccc(OCc3ccccc3)cc2)oc1NCc1cccnc1	7.3	8.4	-0.9	1.1	-0.7
Cc1noc(C)c1NC(=O)N(C)C[C@H]1OCCCC[C@@H](C)Oc2ccc(NS(=O)(=O)c3cccs3)cc2C(=O)N([C@@H](C)CO)C[C@@H]1C	nt	nt	-0.6	nt	nt
CO[C@H]1CN(C)C(=O)c2cc(NS(C)(=O)=O)ccc2OC[C@@H](C)N(CC2CC2)C[C@@H]1C	nt	nt	0.6	nt	nt
COc1ccc(-c2c(NC(C)=O)n(C)c3ccccc3c2=O)cc1	25.8	36.1*	0.4	5.1	-3.5
C[C@@H]1CN([C@H](C)CO)C(=O)CCCn2cc(nn2)CO[C@@H]1CN(C)S(=O)(=O)c1ccc2c(c1)OCCCO2	nt	nt	-3.0	nt	nt
CC1(C)Cc2ccccc2-c2nc(NCCCO)[nH]c(=O)c21	199.8*	11.4	0.8	-1.7	-4.9
Cn1nnnc1SCc1cn2cccnc2n1	122.2*	-6.0	nt	0.7	1.4
Cc1cc(=O)oc2c(C)c(OCC(=O)NC3CC(C)(C)NC(C)(C)C3)ccc12	18.0	10.4	-1.3	1.0	-2.3
Cc1cc(=O)oc2c3c(cc(OCC(=O)NC(Cc4ccc(Cl)cc4)C(=O)O)c12)OC(C)(C)CC3 (stereo unspecified)	+	13.7	-0.8	8.7	-7.1
Cc1ccc(S(=O)(=O)Nc2ccc3c(c2)CC(=O)N([C@H](C)CO)C[C@H](C)[C@H](CN(C)CC2CCCCC2)O3)cc1	nt	nt	0.1	nt	nt
COc1cccc2sc(Nc3nc(-c4ccncc4)cs3)nc12	-0.9	37.8*	nt	1.8	2.1
CCCCCCCCCCCCC/C=C/[C@@H](O)[C@@H](N)CO	1.1	9.2	-1.6	-1.5	33.1*
CN(c1ccccc1)c1ccc(/C=C(\CCC(=O)O)c2nc3ccccc3s2)cc1[N+](=O)[O-]	0.3	22.6	nt	-3.0	4.8
CCCc1cc(=O)oc2cc(OC(=O)CN3C(=O)NC4(CCCC4)C3=O)ccc12	+	16.2	nt	6.9	0.6
COc1ccc(/C=N/NC(=O)c2cccnc2)c(C(=O)O)c1OC	-2.2	31.6*	1.7	2.5	-2.7
CCCc1cc(=O)oc2c(CN(CC)CC)c(O)c(Cl)cc12	nt	22.7	0.6	8.4	0.1
O=[N+]([O-])c1ccc2[nH]c(O)c(N=NC3CCS(=O)(=O)C3)c2c1 (stereo unspecified)	-2.6	59.3*	0.7	7.8	0.0
SMILES	FBA Mtb inh	GDH-TPI counter	BioA inh	Rv3671c inh	FadD28 binding
Cc1cc(N2CCOCC2)nc2ccc(NC(=O)CCC(=O)N3CCC(C)CC3)cc12	54.1*	0.0	1.7	-5.9	-7.1
Fc1ccc(/C=N/Nc2ncnc3nc[nH]c23)cc1F	-0.8	42.2*	1.0	-2.8	-2.7
CCN(CC)c1ccc(C(=O)n2cnc3ccccc32)cc1	0.1	39.6*	0.2	-2.2	-0.9
CCN(CC)c1ccc(/C=N/n2nnnc2N)c(O)c1	1.1	37.8*	-0.3	6.9	0.6
Nc1c(Cl)ncnc1N/N=C/c1ccncc1	-3.8	48.0*	2.5	-1.8	0.4
CCn1c(=N)n(CC(O)c2ccco2)c2ccccc21 (stereo unspecified)	-0.9	-1.3	-2.4	-1.7	-0.6
